Measurements as given in PubChem BioAssay (NCI).
The panel holds about 79,000 compounds, 15% with a hit somewhere; the sample as a whole holds those more often. Calls of active or inactive are those of the source. Cut-off read from the data, not from the text of the source: active = growth inhibition above about 70%; inactive = the rest.

Assays:
[1] = NCI Yeast Anticancer Drug Screen. Data for the rad52 strain (AID 147);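 note: 0% = growth of vehicle-treated control cultures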; details: S. cerevisiae rad52 mutant growth inhibition, hits give high values
Method in brief: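 Compounds are applied to a genetically defined yeast strain lacking normal DNA damage repair, and inhibition of growth is expressed relative to cultures given vehicle only.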

[2] = NCI Yeast Anticancer Drug Screen. Data for the wt1 strain (AID 149);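 note: 0% = growth of vehicle-treated wt1 cultures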; details: S. cerevisiae wt1 strain (SPY 50644) growth inhibition, hits give high values
Method in brief: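 Readout: yeast growth inhibition, normalised to vehicle controls, in the wt1 strain exposed to test compounds.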

[3] = NCI Yeast Anticancer Drug Screen. Data for the rad50EPP+ strain (AID 151);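 note: 0% = growth of vehicle-treated control cultures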; details: S. cerevisiae rad50 mutant strain, hits give high values
Method in brief: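 Compounds were applied to the rad50EPP+ yeast strain, which bears a defined DNA repair alteration, and growth inhibition was determined relative to vehicle-treated cultures.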

[4] = NCI Yeast Anticancer Drug Screen. Data for the mgt1 strain (AID 153); details: S. cerevisiae mgt1 mutant growth inhibition, hits give high values
Method in brief: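 Strain: mgt1 yeast, one of a set carrying defined DNA damage repair or cell cycle control alterations. Compound-treated growth compared with vehicle.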

[5] = NCI Yeast Anticancer Drug Screen. Data for the rad50 strain (AID 155);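 note: 0% = growth of vehicle-only cultures of the same strain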; details: S. cerevisiae rad50 strain growth inhibition, hits give high values
Method in brief: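 Compounds were tested on a yeast strain with an engineered DNA damage repair alteration; the reported value is growth inhibition normalised to vehicle treatment.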

[6] = NCI Yeast Anticancer Drug Screen. Data for the mec2-1 strain (AID 157); details: S. cerevisiae mec2-1 strain, hits give high values
Method in brief: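 Strain: mec2-1 (DNA repair/cell cycle alteration). Compound exposure, then growth measured; inhibition expressed relative to vehicle.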

[7] = NCI Yeast Anticancer Drug Screen. Data for the rad14 strain (AID 159);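 note: 0% = growth of vehicle-treated control cultures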; details: S. cerevisiae rad14 strain growth inhibition, hits give high values
Method in brief: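 Compound-treated yeast with a defined DNA-repair lesion; growth inhibition normalised to vehicle-treated cultures.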

[8] = NCI Yeast Anticancer Drug Screen. Data for the sgs1 mgt1 strain (AID 161);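 note: 0% = growth of cultures given vehicle only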; details: S. cerevisiae sgs1 mgt1 strain, hits give high values
Method in brief: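 Inhibition of yeast growth, normalised to vehicle-treated controls, is reported for a strain bearing genetic alterations in DNA damage repair.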

[9] = NCI Yeast Anticancer Drug Screen. Data for the CLN2oe strain (AID 163);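 note: 0% = growth of vehicle-only control cultures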; details: S. cerevisiae CLN2oe strain, hits give high values
Method in brief: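 Growth of a genetically modified yeast strain is measured after compound exposure and compared with cultures given vehicle alone.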

[10] = NCI Yeast Anticancer Drug Screen. Data for the cln2 rad14 strain (AID 165);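 note: 0% = growth equal to vehicle treated cultures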; details: S. cerevisiae cln2 rad14 strain, hits give high values
Method in brief: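 Compounds are applied to the cln2 rad14 yeast strain, and growth is then compared with that of vehicle-treated cultures to give inhibition.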

[11] = NCI Yeast Anticancer Drug Screen. Data for the bub3 strain (AID 167); details: S. cerevisiae bub3 mutant strain, hits give high values
Method in brief: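 Growth of a checkpoint-deficient yeast mutant is measured after compound exposure. Values represent inhibition relative to vehicle.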

[12] = NCI Yeast Anticancer Drug Screen. Data for the wt2 strain (AID 169);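 note: 0% = growth of vehicle-treated yeast cultures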; details: S. cerevisiae wt2 strain growth inhibition, hits give high values
Method in brief: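 This strain belongs to a panel of yeast strains with defined genetic alterations in DNA damage repair or cell cycle control. Compounds are applied, and growth inhibition is measured against vehicle-treated cultures.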

[13] = NCI Yeast Anticancer Drug Screen. Data for the mlh1 strain (AID 171);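 note: 0% = growth of vehicle-treated control cultures of the same strain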; details: S. cerevisiae mlh1 strain growth inhibition, hits give high values
Method in brief: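 Growth of the mutant yeast strain after compound exposure, expressed as inhibition relative to vehicle-only controls.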

[14] = NCI Yeast Anticancer Drug Screen. Data for the sgs1 strain (AID 173);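 note: 0% = growth of vehicle-only control cultures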; details: S. cerevisiae sgs1 mutant, hits give high values
Method in brief: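 Growth of a yeast strain bearing a defined genetic alteration is measured after compound treatment. Inhibition is expressed relative to vehicle-only controls.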

[15] = NCI Yeast Anticancer Drug Screen. Data for the mlh1 rad18 strain (AID 175); details: S. cerevisiae mlh1 rad18 strain growth inhibition, hits give high values
Method in brief: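 Read-out is yeast growth inhibition, calculated against vehicle-only controls. The compound was applied to a strain engineered with DNA damage repair alterations.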

[16] = NCI Yeast Anticancer Drug Screen. Data for the rad18 strain (AID 177); details: S. cerevisiae rad18 mutant growth inhibition, hits give high values
Method in brief: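 Growth of the mutant yeast strain after compound exposure, normalised to vehicle-only cultures.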

[17] = at 5.0 µM (retest, dose inferred, filed as 0.5)
[18] = at 50.0 µM (retest, dose inferred, filed as 5.0)

Measured: growth inhibition

O=C1c2ccccc2C(=O)C(Cl)C1Cl (stereo unspecified)
inactive: [1]; at 1.2 µM 1% | [1]; at 3.7 µM 15% | [2]; at 1.2 µM 7% | [2]; at 3.7 µM 18% | [3]; at 1.2 µM 7% | [3]; at 3.7 µM 36% | [4]; at 1.2 µM 7% | [4]; at 3.7 µM 13% | [5]; at 1.2 µM 5% | [5]; at 3.7 µM 36% | [5]; [17] 29% | [6]; at 1.2 µM 9% | [6]; at 3.7 µM 22% | [6]; [17] 34% | [7]; at 1.2 µM 7% | [7]; at 3.7 µM 18% | [8]; [17] 33% | [9]; at 1.2 µM 4% | [9]; at 3.7 µM 10% | [10]; [17] 10% | [11]; at 1.2 µM 13% | [11]; at 3.7 µM 35% | [12]; at 1.2 µM 9% | [12]; at 3.7 µM 24% | [13]; at 1.2 µM 1% | [13]; at 3.7 µM 4% | [14]; at 1.2 µM 4% | [14]; at 3.7 µM 15% | [15]; [17] 21% | [16]; at 1.2 µM 1% | [16]; at 3.7 µM 10%
active: [1]; at 11.0 µM 88% | [1]; at 33.0 µM 99% | [1]; at 100.0 µM 98% | [2]; at 11.0 µM 72% | [2]; at 33.0 µM 99% | [2]; at 100.0 µM 99% | [3]; at 11.0 µM 98% | [3]; at 33.0 µM 99% | [3]; at 100.0 µM 98% | [4]; at 11.0 µM 99% | [4]; at 33.0 µM 99% | [4]; at 100.0 µM 99% | [5]; at 11.0 µM 98% | [5]; at 33.0 µM 99% | [5]; [18] 99% | [5]; at 50.0 µM 99.2% | [5]; at 100.0 µM 99% | [6]; at 11.0 µM 90% | [6]; at 33.0 µM 99% | [6]; [18] 99% | [6]; at 50.0 µM 99.4% | [6]; at 100.0 µM 99% | [7]; at 11.0 µM 92% | [7]; at 33.0 µM 99% | [7]; at 100.0 µM 99% | [8]; [18] 99% | [8]; at 50.0 µM 99.5% | [9]; at 11.0 µM 71% | [9]; at 33.0 µM 99% | [9]; at 100.0 µM 98% | [10]; [18] 99% | [10]; at 50.0 µM 99.1% | [11]; [17] 88% | [11]; at 11.0 µM 98% | [11]; at 33.0 µM 99% | [11]; [18] 99% | [11]; at 50.0 µM 99.3% | [11]; at 100.0 µM 99% | [12]; at 11.0 µM 82% | [12]; at 33.0 µM 99% | [12]; at 100.0 µM 99% | [13]; at 11.0 µM 93% | [13]; at 33.0 µM 99% | [13]; at 100.0 µM 99% | [14]; at 11.0 µM 89% | [14]; at 33.0 µM 99% | [14]; at 100.0 µM 99% | [15]; [18] 99% | [15]; at 50.0 µM 99.3% | [16]; at 11.0 µM 91% | [16]; at 33.0 µM 99% | [16]; at 100.0 µM 99%

COC1C(O)C(C)OC(OC2C(Oc3cccc4c(O)c5c(=O)oc6ccc(C)c7c(=O)oc(c34)c5c67)OC(C)C(O)C2O)C1O (stereo unspecified)
inactive: [1]; at 1.2 µM 41% | [1]; at 3.7 µM 67% | [2]; at 1.2 µM 6% | [2]; at 3.7 µM 2% | [2]; at 11.0 µM 8% | [2]; at 33.0 µM 17% | [2]; at 100.0 µM 12% | [3]; at 1.2 µM 7% | [3]; at 3.7 µM 22% | [3]; at 11.0 µM 31% | [3]; at 33.0 µM 39% | [3]; at 100.0 µM 35% | [4]; at 1.2 µM -4% | [4]; at 3.7 µM 7% | [4]; at 11.0 µM -4% | [4]; at 33.0 µM 25% | [4]; at 100.0 µM 18% | [5]; at 1.2 µM 57% | [5]; [17] 29% | [5]; [18] 68% | [6]; at 1.2 µM 1% | [6]; at 3.7 µM 4% | [6]; [17] 25% | [6]; at 11.0 µM 9% | [6]; at 33.0 µM 18% | [6]; [18] 15% | [6]; at 50.0 µM 33.8% | [6]; at 100.0 µM 34% | [7]; at 1.2 µM 5% | [7]; at 3.7 µM 9% | [7]; at 11.0 µM 20% | [7]; at 33.0 µM 30% | [7]; at 100.0 µM 32% | [8]; [17] 28% | [8]; [18] -2% | [8]; at 50.0 µM 3.65% | [9]; at 1.2 µM 1% | [9]; at 3.7 µM 1% | [9]; at 11.0 µM 9% | [9]; at 33.0 µM 2% | [9]; at 100.0 µM 17% | [10]; [17] 19% | [10]; [18] 5% | [10]; at 50.0 µM -3.1% | [11]; at 1.2 µM -5% | [11]; at 3.7 µM -3% | [11]; [17] 23% | [11]; at 11.0 µM -1% | [11]; at 33.0 µM -2% | [11]; [18] -5% | [11]; at 50.0 µM 57.7% | [11]; at 100.0 µM 14% | [12]; at 1.2 µM 0% | [12]; at 3.7 µM 3% | [12]; at 11.0 µM 12% | [12]; at 33.0 µM 22% | [12]; at 100.0 µM 20% | [13]; at 1.2 µM 0% | [13]; at 3.7 µM 6% | [13]; at 11.0 µM 9% | [13]; at 33.0 µM 17% | [13]; at 100.0 µM 30% | [14]; at 1.2 µM 1% | [14]; at 3.7 µM 4% | [14]; at 11.0 µM 15% | [14]; at 33.0 µM 20% | [14]; at 100.0 µM 22% | [15]; [17] -2% | [15]; [18] -4% | [15]; at 50.0 µM 46.2% | [16]; at 1.2 µM 6% | [16]; at 3.7 µM 3% | [16]; at 11.0 µM 17% | [16]; at 33.0 µM 21% | [16]; at 100.0 µM 16%
active: [1]; at 11.0 µM 85% | [1]; at 33.0 µM 87% | [1]; at 100.0 µM 89% | [5]; at 3.7 µM 78% | [5]; at 11.0 µM 83% | [5]; at 33.0 µM 84% | [5]; at 50.0 µM 88% | [5]; at 100.0 µM 84%
